Bioassay records from PubChem BioAssay.
Luciferase inh: Photinus pyralis luciferase inhibition; P08659; purified P. pyralis luciferase, luminescence, biochemical; Potency, µM (doses to about 115 µM), actives largely listed as inhibitors; 2.5% of 76,000 active; note: % is set by controls: 0 for no effect and ±100 for the full control effect; nearly all actives have a fitted effect of over 65% in size
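Purified 10nM P. pyralis luciferase with 10uM D-luciferin and 10uM ATP in 50mM Tris acetate pH 7.5, 10mM Mg acetate, 0.01% Tween-20, 0.05% BSA. qHTS titration; luminescence read by CCD imager.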
NPR1 antag: human Npr1 receptor antagonism; Potency, µM (titrated, usually from 46.3 µM), for inactives: at the highest dose activity change, negative = inhibition, actives largely listed as inhibitors; HEK293 hNpr1 GloSensor cGMP, ANP-stimulated luminescence; AID 1347048; 1.6% of 76,000 active; calls by dose curve; note: % is set by controls: 0 for no effect and ±100 for the full control effect; nearly all actives have a fitted effect of over 60% in size
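Compound pre-incubated 30 min at room temperature on GloSensor-loaded HEK293 cells stably carrying hNpr1 and the pGS-40F cGMP biosensor. Stimulation uses hNppA at 0.1 nM final; luminescence is taken at baseline and 20 min post-agonist.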
GPT2 inh: GPT2 alanine aminotransferase inhibition | Recombinant GPT2, coupled pyruvate oxidase/HRP Amplex Red fluorescence | Q8TD30 | 0.25% of 100,000 active | Potency, µM (doses to about 57.7 µM), for inactives: top-dose activity change, negative = inhibition, hits mostly inhibitors; note: % is set by controls: 0 for no effect and ±100 for the full control effect; nearly all actives have a fitted effect of over 60% in size
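Recombinant GPT2 (10ng/uL) with 250uM a-KG and 2mM L-alanine, 30 min at room temperature, in HEPES pH 7.5 buffer. Pyruvate detected by pyruvate oxidase/HRP/Amplex Red fluorescence after 30 min in the dark; AOA (50uM) as positive control.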
3T3 cytotox: NIH 3T3 cell cytotoxicity; NIH 3T3 viability, CellTiter-Glo ATP luminescence, 48-72 h; Potency, µM (highest dose often 96.7 µM), inactives show at the highest dose activity change, negative = cytotoxicity, usual class: inhibitors; 4.3% of 94,000 active; AID 1345082; note: % is set by controls: 0 for no effect and ±100 for the full control effect; nearly all actives have a fitted effect of over 55% in size
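ATP-dependent luminescence (CellTiter-Glo) served as the viability signal for NIH 3T3 cells treated with compound for 48 or 72 hr at 37 °C.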
HEK cytotox: kills HEK 293 cells | AID 1345083 | Potency, µM (doses to about 115 µM), inactives show at the highest dose activity change, negative = cytotoxicity, hits mostly inhibitors | 6.6% of 94,000 active | HEK 293 viability, ATP luminescence (CellTiter-Glo), 48-72 h; note: % is set by controls: 0 for no effect and ±100 for the full control effect; nearly all actives have a fitted effect of over 60% in size
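HEK 293 cells seeded at 250 cells/well were exposed to compound for 48 or 72 hr at 37 degree Celsius. Viability taken as ATP content by CellTiter-Glo luminescence.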
NPR1 antag cnf: hNpr1 antagonism, confirmation assay; shares compounds with NPR1 antag; HEK293 hNpr1 cGMP GloSensor luminescence, ANP-stimulated; Potency, µM (series often up to 57.6 µM), inactives show at the top dose activity change, negative = inhibition, actives largely listed as inhibitors; 76% of 1,400 active; AID 1347044; calls by dose curve; note: nearly all actives have a fitted effect of over 70% in size
NPR2 antag: antagonizes human Npr2, subtype selectivity check. HEK293 hNpr2 GloSensor cGMP luminescence, CNP-stimulated. Potency, µM (top dose mostly 57.6 µM), without a hit: at the top dose activity change, negative = inhibition, usual class: inhibitors. 67% of 1,400 active. shares compounds with NPR1 antag; calls by dose curve; note: nearly all actives have a fitted effect of over 70% in size
FLuc counter: counter-screen for Npr1 antagonists: firefly luciferase inhibitors | purified FLuc enzyme, luminescence, Km substrate | AID 1347047 | Potency, µM (titrated, usually from 57.6 µM), for inactives: at the highest dose activity change, negative = inhibition, actives largely listed as inhibitors | 0.7% of 1,400 active | shares compounds with NPR1 antag; note: series mostly up to about 58 µM; 0% is about no effect
GloSensor cGMP: counter-screen for Npr1 antagonists: GloSensor control cell line. Potency, µM (doses to about 57.6 µM), for the others: top-dose activity change, negative = inhibition, usual class: inhibitors. HEK293 GloSensor cGMP, SNP-stimulated, luminescence. shares compounds with NPR1 antag. 69% of 1,400 active. AID 1347051; calls by dose curve; note: % is set by controls: 0 for no effect and ±100 for the full control effect; nearly all actives have a fitted effect of over 70% in size
* marks the source's active call; other numbers are inactive results; i = inactive; ? = inconclusive; . = no result shown; ! = not confirmed by another sample; [ ] = remark or other dose. The list is not random: actives were taken first. Their share in the collection is about 10%. Unless noted, calls come from the whole dose curve; as a rule, active = well fitted curve in the direction sought with a large enough effect; inconclusive = small, poorly fitted or top-dose-only effect, or another doubt; inactive = no such curve, though single readings can be large; an effect the other way counts as inactive or inconclusive. Potency is the fitted concentration of half-maximal effect.

SMILES | Luciferase inh | NPR1 antag | GPT2 inh | 3T3 cytotox | HEK cytotox | NPR1 antag cnf | NPR2 antag | FLuc counter | GloSensor cGMP
O=C(c1ccccc1)N1CCC(N2Cc3ccccc3C2=O)CC1 | . | . | 2.1% | -9.7% | -3.0% | . | . | . | .
O=C(c1cccc(F)c1)N1CCC(Cc2nc(-c3ccccc3)no2)CC1 | i | 6.31µM* | i | ? | ? | 6.85µM* | 9.68µM* | -13.4% | 6.85µM*
O=c1[nH]c(C2CCN(Cc3ccc(-c4cccnc4)cc3)CC2)nc2ccc(F)cc12 | i | ? | 3.2% | 5.62µM*! | ? | 19.3µM* | 19.3µM* | -0.4% | 17.2µM*
CSc1ccc(-c2cccc(CN3CCC(NC(=O)c4ccc(F)cc4)CC3)c2)cc1 | . | . | . | -14.6% | -7.8% | . | . | . | .
Cc1ccc(-c2c(C(=O)NCCc3ccccc3F)nc3sccn23)cc1 | . | . | -13.6% | ? | ? | . | . | . | .
O=C(Cc1c[nH]c2ncc(-c3ccc(F)c(Cl)c3)cc12)NCc1cccnc1 | i | 22.4µM* | 1.0%[88.5 µM] | ? | ? | 39.6µM* | 31.4µM* | -3.1%[86.2 µM] | 28µM*
CCCS(=O)(=O)N1CCC(Oc2ccc(-c3noc(CC)n3)cc2)C1 (stereo unspecified) | i | -2.6% | i | -22.8% | ? | . | . | . | .
O=[S+]([O-])(c1cccnc1)c1nnn2c1nc(NCc1ccc(F)cc1)c1ccccc12 | . | . | i | i | i | . | . | . | .
O=C(NCc1ccccc1)c1ccc2c(c1)OCCN(c1ccccc1)C2 | i | ? | -2.1%[88.5 µM] | ? | ? | ? | ? | -1.2%[86.2 µM] | ?
O=C1CC2(CCN(C(=O)c3ccc(Cl)cc3)CC2)Oc2ccccc2N1 | . | . | -6.1% | -22.1% | ? | 17.2µM* | 19.3µM* | 4.3% | 12.2µM*
CCCN1CCCC12Cc1ccccc1CN(C(=O)c1c(C)noc1C)C2 (stereo unspecified) | . | . | i | -17.3% | -26.4% | . | . | . | .
COc1ccc(-c2noc(CC3CCN(C(=O)Cc4ccc(OC)c(Cl)c4)CC3)n2)cc1 | i | 12.6µM* | -0.5% | ? | ? | 24.3µM* | 24.3µM* | 0.4% | 17.2µM*
Cc1ncsc1CN1CCCCC1c1nc(CCOc2ccc(F)cc2)no1 (stereo unspecified) | i | 10µM* | -6.0% | ? | 15.8µM* | 21.7µM* | 19.3µM* | -0.6% | 19.3µM*
CN(Cc1ccccc1)C(=O)C[C@@H]1CCNC[C@@H]1Cc1cc(CSc2ccccc2)on1 | i | 1.1% | -3.9% | ? | ? | . | . | . | .
O=C(CCc1c[nH]c2ccccc12)N1CCC(N2CC3CC(C2)[C@H]2CCCC(=O)N2C3)CC1 (stereo partly specified) | i | -2.6% | 4.0% | -1.4% | -26.4% | . | . | . | .
CS(=O)(=O)N1CCC(OC2CCN(C(=O)Nc3ccc(Cl)cc3F)CC2)CC1 | i | ? | i | -25.0% | ? | . | . | . | .
